Screens from PubChem BioAssay.
A selection: hits, their analogues and other compounds. The true share with any hit is near 4.2%.
Mtb bLac sens: beta-lactam sensitization of Mtb H37Rv. M. tuberculosis H37Rv growth with meropenem, percent inhibition. 330,000 compounds, 0.27% hits. inhibition, % at 25 µM; call rule not given here;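 also: growth measured after seven days incubation then overnight dye step; 0% = bacteria only wells and 100% = bacteria with antibiotic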
FBA Mtb inh: Mtb fructose-bisphosphate aldolase inhibition; purified M. tuberculosis FBA, fluorescence read-out; P9WQA3; inhibition, % at 1 µM; 360,000 compounds, 2.3% hits; in the data active = inhibition above about 27%;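 also: 0% = vehicle and 100% = reference inhibitor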
CCHF vOTU inh: CCHFV vOTU protease inhibition. Pep-AMC fluorescence. inhibition, % at 11.5 µM. 370,000 compounds, 0.55% hits. AID 651958; also: 0% = vehicle wells with enzyme and 100% = no enzyme wells
RecA splice inh: Mtb RecA intein splicing inhibition | cell-free RecA intein splicing, fluorescence | inhibition, % (no concentration beside the values) | P9WHJ3 | AID 2221 | 290,000 compounds, 0.75% hits; in the data active = inhibition above about 30%;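 also: 0% = vehicle wells and 100% = reference inhibitor control wells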
Target sequence (P9WHJ3 whole entry, looked up, canonical isoform): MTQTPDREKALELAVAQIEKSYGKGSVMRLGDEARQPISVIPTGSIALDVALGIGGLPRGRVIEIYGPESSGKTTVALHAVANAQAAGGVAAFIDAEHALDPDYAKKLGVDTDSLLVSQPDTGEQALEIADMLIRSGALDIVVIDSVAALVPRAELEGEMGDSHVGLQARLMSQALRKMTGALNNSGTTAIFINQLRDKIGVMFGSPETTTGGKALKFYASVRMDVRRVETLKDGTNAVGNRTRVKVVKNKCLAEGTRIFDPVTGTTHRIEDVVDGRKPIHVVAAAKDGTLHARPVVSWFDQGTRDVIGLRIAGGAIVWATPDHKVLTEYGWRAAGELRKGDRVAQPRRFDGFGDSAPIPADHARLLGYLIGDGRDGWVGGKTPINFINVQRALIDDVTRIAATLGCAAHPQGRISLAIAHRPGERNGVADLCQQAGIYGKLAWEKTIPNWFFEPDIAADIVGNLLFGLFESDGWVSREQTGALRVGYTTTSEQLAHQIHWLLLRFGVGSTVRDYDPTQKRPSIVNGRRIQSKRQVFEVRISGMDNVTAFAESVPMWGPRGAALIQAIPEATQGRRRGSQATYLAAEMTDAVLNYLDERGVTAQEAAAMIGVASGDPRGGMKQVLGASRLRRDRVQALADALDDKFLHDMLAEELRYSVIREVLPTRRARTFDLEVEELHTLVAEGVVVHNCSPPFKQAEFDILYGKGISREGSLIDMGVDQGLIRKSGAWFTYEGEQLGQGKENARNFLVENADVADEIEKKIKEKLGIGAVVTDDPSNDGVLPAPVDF
GDH-TPI inh: inhibits GDH-TPI coupling enzymes, artifact for Mtb FBA screen; GDH-TPI coupled enzyme counterscreen, NADH absorbance; inhibition, % at 4.8 µM; 360,000 compounds, 1.2% hits; AID 588335;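 also: 0% = DMSO wells and 100% = wells lacking the enzyme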
* hit, by the source's call; ? = inconclusive; . = no result given; + = active, no number. Rule as the data show it, unless noted: active = inhibition above about 30%; inactive = the rest.

SMILES | Mtb bLac sens | FBA Mtb inh | CCHF vOTU inh | RecA splice inh | GDH-TPI inh
CCOC(=O)CNC(=O)N1Cc2cc(-c3ccc(OC)cc3)ccc2-n2nncc2C1 | . | 124* | 8 | . | .
Cc1[nH]nc2c1C(c1ccccc1)N(Cc1ccccc1)C2=O (configuration not stated) | . | . | -7 | . | .
COc1ccc(CNC(=O)C2CCN(S(=O)(=O)N3CCCC3)CC2)cc1 | 1 | -1 | 6 | 1 | 7
CN(C)c1cccc(NC2=CC(=[N+]3CCOCC3)CC(C)(C)C2)c1 | -3 | 0 | -6 | 1 | 37*
Cc1ccc(-c2cc(C(=O)N3CCOCC3)c3ccccc3n2)o1 | -5 | 120* | -158 | . | 22
O=C(C(=O)N1CCN(S(=O)(=O)c2ccc(OC(F)(F)F)cc2)CC1)c1cccc(C(F)(F)F)c1 | . | . | 2 | . | .
O=C(NCCc1cccc(F)c1)c1cc2ccccn2n1 | . | . | 0 | . | .
O=C(N/N=C/c1cn(-c2ccccc2)nc1-c1cc2ccccc2o1)c1ccccc1Br | 39 | 3 | 13 | 1 | 31*
Cc1ccc2[nH]c(-c3cccc(F)c3)cc(=O)c2c1 | 2 | 11 | 6 | 0 | 15
CN1C2C=C3C(C#N)=C(N)C(C#N)(C#N)[C@H](c4c(F)cccc4F)[C@H]3C1CC2 (some centres not stated) | 6 | 8 | -20 | 7 | 7
CCOc1ccc(-n2c(SCC(=O)Nc3ccc(Oc4ccccc4)cc3)nnc2-c2ccncc2)cc1 | . | . | 3 | . | .
COc1ccc2c(-c3ccc(S(N)(=O)=O)cc3)c(-c3ccc(S(C)(=O)=O)cc3)sc2c1 | -4 | + | -205 | . | 12
O=C(Nc1cccc(-c2csc(Nc3ccc(Cl)cc3)n2)c1)c1cc([N+](=O)[O-])cc(C(F)(F)F)c1 | 5 | -1 | 20 | 0 | 41*
Cc1cc(C(=O)Nc2ccc(Cl)c(Cl)c2)n(-c2ccccc2)n1 | . | . | -5 | . | .
CCCCn1c(/N=C/c2ccc(N(C)C)cc2)nc2ccccc21 | -5 | -4 | 9 | -3 | 52*
N=c1c(C(=O)NCc2ccco2)cc2c(=O)n3ccccc3nc2n1Cc1ccccc1 | -10 | 163* | 3 | -47 | 15
C[C@H]1CCC[C@@H](O)CC(=O)c2c(O)cc(O)cc2CC(=O)O1 | . | . | 3 | . | .
C/C(=N\Nc1nccnc1Cl)c1ccc(O)c(C)c1 | 0 | 2 | 20 | . | 44*
CC(C)C[C@H]1CNC(=S)N1CC1CCCN1C[C@H](Cc1ccccc1)N1C[C@H](Cc2ccc(O)cc2)N(CC2CCCCCC2)C1=S (some centres not stated) | . | 2 | 12 | . | 32*
O=C(c1ccccc1)c1ccc(N2CCOCC2)cc1 | . | 3 | 16 | . | 38*
CC(=O)NCCNC(=O)C1Cc2c(-c3ccccc3)ccnc2O1 (configuration not stated) | . | -1 | 1 | . | 2
O=S1(=O)N=C(N/N=C/C=C/c2ccccc2)c2ccccc21 | 1 | 2 | 26 | -1 | 40*
CN(CC1CCCN(CCc2ccc(F)cc2)C1)C(=O)CCC(F)(F)F (configuration not stated) | -8 | -1 | -11 | 0 | 11
COc1ccc(Cn2cc(CN3[C@@H](C)COc4cc(Br)ccc4S3(=O)=O)nn2)cc1 | . | . | 0 | . | .
Cc1ccc(NC(=O)[C@H]2CC(=O)O[C@@H]2c2ccccc2)c(C)c1 | . | . | 1 | . | .
SMILES | Mtb bLac sens | FBA Mtb inh | CCHF vOTU inh | RecA splice inh | GDH-TPI inh
O=[N+]([O-])c1cc([N+](=O)[O-])c(N2CCOCC2)cc1NCc1ccccc1 | ? | -4 | -1 | 6 | 31*
COc1cccc(NC(=O)C2CCCN2C(=O)NCc2ccccc2OC)c1 (configuration not stated) | . | . | -6 | . | .
Cc1ccc(NC(=O)C2CCN(S(=O)(=O)c3c(C)noc3/C=C/N(C)C)CC2)cc1 | -1 | 0 | 22 | -4 | 45*
CN1C(=O)CSc2ccc(NC(=O)NCc3ccc(F)cc3)cc21 | 7 | 1 | 2 | -1 | 4
COc1ccc(-c2cc(C(F)F)n3ncc(C(=O)N4CCCCC4)c3n2)cc1 | -7 | 26 | -29 | -14 | 42*
CCOc1cccc(/C=C/c2cc(C(=O)O)c3ccccc3n2)c1OC | 2 | -8 | . | 0 | 48*
CCCCNC(=O)C[C@@H]1C[C@@]2(C(=O)OCC)CCCC=C2N(Cc2ccc(Cl)cc2Cl)C1=O | . | . | 13 | . | .
NC(=S)N/N=C/C=C/c1ccccc1 | 98 | 1 | 1 | -2 | 38*
Cc1cc(N2CCOCC2)nc2ccc(NC(=O)C3CCCCC3)cc12 | . | 13 | 2 | . | 2
COc1ccc(C#Cc2c(-c3ccsc3)oc3ccc(N4CCOCC4)cc23)cc1 | 74 | 27 | -11 | -2 | 33*
CC(=O)Nc1ccc(N=Nc2ccccc2)cc1 | 2 | -4 | 6 | 2 | 36*
COc1ccc(-c2nnc(-c3ccc(N)cc3)o2)cc1 | 44 | 16 | -1 | -3 | 22
COc1ccc(S[C@]2(C(=O)N(C)C)CC(=O)N(C(=O)CCc3ccccc3)[C@@H]2c2ccc(OC)cc2)cc1 | . | . | 15 | . | .
COc1ccccc1C=NNC(=O)C(=O)NN=Cc1ccccc1OC | . | 3 | -1 | . | 34*
COCCNC(=O)c1cc2c3ccccc3n(C)c2s1 | 7 | 3 | 0 | 3 | 47*
N#C/C(=C\c1ccc(OCc2ccc(Br)cc2)cc1)C(=O)Nc1cccc(C(=O)O)c1 | 67 | 0 | 2 | 19 | -2
COc1ccccc1/C=C/c1nc(C#N)c(N(C)C)o1 | 2 | + | -340 | -84 | 9
N#CC1=C(N)Oc2cc(O)ccc2C1c1cccs1 (configuration not stated) | -2 | -1 | 10 | -7 | 3
CCOC(=O)C1CCN(C(=O)Cn2nc(C)n3nc(-c4ccc(CC)cc4)cc3c2=O)CC1 | 9 | 0 | 6 | -2 | 0
COc1ccc(-n2c(SCC(=O)Nc3ccc(S(=O)(=O)Nc4nccs4)cc3)nnc2-c2cccs2)cc1 | . | . | 5 | . | .
CCCCCCNC(=O)c1cc(-c2ccco2)nc2ccccc12 | 5 | 24 | -72 | 11 | 5
CN(C)c1ccc(/C=C2/C(=N\O)C3CCN2CC3)cc1 | 10 | 1 | 5 | -250 | 52*
O=C(CSc1nc2ccccc2c(=O)[nH]1)Nc1ccc(N2CCOCC2)cc1 | 5 | 3 | -2 | 0 | -8
COc1cc(/C=N/NC(=O)C(=O)NCc2cccnc2)ccc1O | -5 | 0 | 7 | 2 | 34*
Nc1nc(=S)c2ncn(C3CCCCC3)c2[nH]1 | . | 5 | -6 | . | 31*
SMILES | Mtb bLac sens | FBA Mtb inh | CCHF vOTU inh | RecA splice inh | GDH-TPI inh
O=C(c1ccccc1)n1c(=S)nc2ccccn21 | -13 | -5 | 7 | 0 | 30
N#Cc1ccc(S(=O)(=O)NCC2CCN(C(=O)C(=O)c3cc4ccccc4o3)CC2)cc1 | . | . | 2 | . | .
CCCc1cn(-c2ccc3c(c2)[C@]2(CC(=O)N(C)C2c2ccccc2)C(=O)N3CC(C)C)nn1 (some centres not stated) | . | . | 2 | . | .
COc1ccc2sc(-c3ccccc3OC)c(C#Cc3cncn3C)c2c1 | 95 | 6 | 3 | . | 25
O=C(NCc1cccnc1)c1ccccc1Br | -9 | 5 | 0 | -1 | -1
Cc1cc(NC(=O)c2sc3ccccc3c2O)no1 | 11 | + | -105 | -39 | 9
N/C(=N\[N+](=O)[O-])N/N=C/c1ccc(O)cc1 | -1 | 0 | 10 | -6 | 37*
N=c1c(C(=O)NCc2ccco2)cc2c(=O)n3ccccc3nc2n1C1CCCC1 | -8 | + | -116 | -67 | 13
